# Reference: PMC8384837, “Expanding the binding specificity for RNA recognition by a PUF domain”
# Tests used:
# Assay in all cases: yeast three-hybrid, YBZ-1, SC-Leu-His + 0.5 mM 3-AT, 4 days
# Details in all cases: tags: N-Gal4 AD-HA kept; label: inside an RPR1-promoter hybrid RNA with tandem MS2 sites; ssRNA
# PUM1 PUF domain R8-RWF = PUM1 PUF domain R8-RWF (Homo sapiens, UniProt Q14671 828-1176, N1122R;Y1123W;Q1126F)
# Procedure, shortened: (§1)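 The interaction score is the logarithmic change in variant frequency from input to selection. It uses log2, with a pseudocount of 1 for absent variants, and frequencies came from PCR-amplified, Illumina-sequenced repeat regions. The libraries were Pumilio-1 PUF domains randomized at the three base-contacting residues per repeat, co-expressed with matching RNA elements in strain YBZ-1 (LexA–MS2 coat fusion, HIS3 reporter). Plating lasted four days on SC-Leu (input) or SC-Leu-His + 0.5 mM 3-AT (selection).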
# PUM1 PUF domain R1-VKR = PUM1 PUF domain R1-VKR (Homo sapiens, UniProt Q14671 828-1176, S863V;R864K;Q867R)
# Procedure, shortened: as §1
# PUM1 PUF domain R1-RKV = PUM1 PUF domain R1-RKV (Homo sapiens, UniProt Q14671 828-1176, S863R;R864K;Q867V)
# Procedure, shortened: as §1
# PUM1 PUF domain R5-GKS = PUM1 PUF domain R5-GKS (Homo sapiens, UniProt Q14671 828-1176, C1007G;R1008K;Q1011S)
# Procedure, shortened: as §1
# PUM1 PUF domain R5-RQA = PUM1 PUF domain R5-RQA (Homo sapiens, UniProt Q14671 828-1176, C1007R;R1008Q;Q1011A)
# Procedure, shortened: as §1
# PUM1 PUF domain R1-QRR = PUM1 PUF domain R1-QRR (Homo sapiens, UniProt Q14671 828-1176, S863Q;Q867R)
# Procedure, shortened: as §1
# PUM1 PUF domain R1-QIR = PUM1 PUF domain R1-QIR (Homo sapiens, UniProt Q14671 828-1176, S863Q;R864I;Q867R)
# Procedure, shortened: as §1
# PUM1 PUF domain R4-DWA = PUM1 PUF domain R4-DWA (Homo sapiens, UniProt Q14671 828-1176, N971D;H972W;Q975A)
# Procedure, shortened: as §1
# PUM1 PUF domain R5-GGE = PUM1 PUF domain R5-GGE (Homo sapiens, UniProt Q14671 828-1176, C1007G;R1008G;Q1011E)
# Procedure, shortened: as §1
# PUM1 PUF domain R5-SED = PUM1 PUF domain R5-SED (Homo sapiens, UniProt Q14671 828-1176, C1007S;R1008E;Q1011D)
# Procedure, shortened: as §1
# PUM1 PUF domain R7-EFS = PUM1 PUF domain R7-EFS (Homo sapiens, UniProt Q14671 828-1176, S1079E;N1080F;E1083S)
# Procedure, shortened: as §1
# PUM1 PUF domain R3-EWV = PUM1 PUF domain R3-EWV (Homo sapiens, UniProt Q14671 828-1176, C935E;R936W;Q939V)
# Procedure, shortened: as §1
# PUM1 PUF domain R3-YCG = PUM1 PUF domain R3-YCG (Homo sapiens, UniProt Q14671 828-1176, C935Y;R936C;Q939G)
# Procedure, shortened: as §1
# PUM1 PUF domain R3-GWP = PUM1 PUF domain R3-GWP (Homo sapiens, UniProt Q14671 828-1176, C935G;R936W;Q939P)
# Procedure, shortened: as §1
# PUM1 PUF domain R3-AIE = PUM1 PUF domain R3-AIE (Homo sapiens, UniProt Q14671 828-1176, C935A;R936I;Q939E)
# Procedure, shortened: as §1
# PUM1 PUF domain R3-ARI = PUM1 PUF domain R3-ARI (Homo sapiens, UniProt Q14671 828-1176, C935A;Q939I)
# Procedure, shortened: as §1
# PUM1 PUF domain R6-TWG = biological target: T1, PUM1 PUF domain R6-TWG (Homo sapiens, UniProt Q14671 828-1176, N1043T;Y1044W;Q1047G)
# T1 sequence: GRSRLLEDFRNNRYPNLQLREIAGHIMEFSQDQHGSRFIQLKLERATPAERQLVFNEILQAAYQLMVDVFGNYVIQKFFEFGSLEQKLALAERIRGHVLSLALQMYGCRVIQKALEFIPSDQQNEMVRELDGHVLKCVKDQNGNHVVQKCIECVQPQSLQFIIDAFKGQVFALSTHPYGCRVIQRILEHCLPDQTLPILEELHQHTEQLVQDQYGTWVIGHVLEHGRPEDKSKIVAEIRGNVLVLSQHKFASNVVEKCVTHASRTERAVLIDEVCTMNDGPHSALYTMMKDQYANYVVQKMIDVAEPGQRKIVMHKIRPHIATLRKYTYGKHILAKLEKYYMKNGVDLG
# Procedure, shortened: as §1
# PUM1 PUF domain R4-RIF = PUM1 PUF domain R4-RIF (Homo sapiens, UniProt Q14671 828-1176, N971R;H972I;Q975F)
# Procedure, shortened: as §1
# PUM1 PUF domain R3-RIY = PUM1 PUF domain R3-RIY (Homo sapiens, UniProt Q14671 828-1176, C935R;R936I;Q939Y)
# Procedure, shortened: as §1
# PUM1 PUF domain R7-TVW = PUM1 PUF domain R7-TVW (Homo sapiens, UniProt Q14671 828-1176, S1079T;N1080V;E1083W)
# Procedure, shortened: as §1
sequence,measurement,setting,value
GGCUAGAACUAGUGGAUCCCCCGGCGCCCGGCGGCUCGAGCCCGGGUAAGCGUAAAUAGUCUGCAUGCCGCCGGGCGCCAUGCCUGCAGGUCGACUCUAGAAAACAUG,binding signal,PUM1 PUF domain R8-RWF,5.22 log2 enrichment (interaction score)
GGCUAGAACUAGUGGAUCCCCCGGCGCCCGGCGGCUCGAGCCCGGGUAAGUGUAAAUGGUCUGCAUGCCGCCGGGCGCCAUGCCUGCAGGUCGACUCUAGAAAACAUG,binding signal,PUM1 PUF domain R1-VKR,0.84 log2 enrichment (interaction score)
same,binding signal,PUM1 PUF domain R1-RKV,0.48 log2 enrichment (interaction score)
GGCUAGAACUAGUGGAUCCCCCGGCGCCCGGCGGCUCGAGCCCGGGUAAGUGUCAAUAGUCUGCAUGCCGCCGGGCGCCAUGCCUGCAGGUCGACUCUAGAAAACAUG,binding signal,PUM1 PUF domain R5-GKS,0.75 log2 enrichment (interaction score)
same,binding signal,PUM1 PUF domain R5-RQA,4.83 log2 enrichment (interaction score)
GGCUAGAACUAGUGGAUCCCCCGGCGCCCGGCGGCUCGAGCCCGGGUAAGUGUAAAUCGUCUGCAUGCCGCCGGGCGCCAUGCCUGCAGGUCGACUCUAGAAAACAUG,binding signal,PUM1 PUF domain R1-QRR,5.33 log2 enrichment (interaction score)
same,binding signal,PUM1 PUF domain R1-VKR,3.48 log2 enrichment (interaction score)
same,binding signal,PUM1 PUF domain R1-QIR,3.53 log2 enrichment (interaction score)
GGCUAGAACUAGUGGAUCCCCCGGCGCCCGGCGGCUCGAGCCCGGGUAAGUGUACAUAGUCUGCAUGCCGCCGGGCGCCAUGCCUGCAGGUCGACUCUAGAAAACAUG,binding signal,PUM1 PUF domain R4-DWA,5.13 log2 enrichment (interaction score)
GGCUAGAACUAGUGGAUCCCCCGGCGCCCGGCGGCUCGAGCCCGGGUAAGUGUGAAUAGUCUGCAUGCCGCCGGGCGCCAUGCCUGCAGGUCGACUCUAGAAAACAUG,binding signal,PUM1 PUF domain R5-RQA,0.37 log2 enrichment (interaction score)
same,binding signal,PUM1 PUF domain R5-GGE,3.62 log2 enrichment (interaction score)
same,binding signal,PUM1 PUF domain R5-SED,5.49 log2 enrichment (interaction score)
GGCUAGAACUAGUGGAUCCCCCGGCGCCCGGCGGCUCGAGCCCGGGUAAGUCUAAAUAGUCUGCAUGCCGCCGGGCGCCAUGCCUGCAGGUCGACUCUAGAAAACAUG,binding signal,PUM1 PUF domain R7-EFS,2.94 log2 enrichment (interaction score)
GGCUAGAACUAGUGGAUCCCCCGGCGCCCGGCGGCUCGAGCCCGGGUAAGUGUAAGUAGUCUGCAUGCCGCCGGGCGCCAUGCCUGCAGGUCGACUCUAGAAAACAUG,binding signal,PUM1 PUF domain R3-EWV,2.9 log2 enrichment (interaction score)
same,binding signal,PUM1 PUF domain R3-YCG,4.58 log2 enrichment (interaction score)
same,binding signal,PUM1 PUF domain R3-GWP,5.41 log2 enrichment (interaction score)
same,binding signal,PUM1 PUF domain R3-AIE,2.83 log2 enrichment (interaction score)
GGCUAGAACUAGUGGAUCCCCCGGCGCCCGGCGGCUCGAGCCCGGGUAAGUGUAAAUAGUCUGCAUGCCGCCGGGCGCCAUGCCUGCAGGUCGACUCUAGAAAACAUG,binding signal,PUM1 PUF domain R3-GWP,6.69 log2 enrichment (interaction score)
same,binding signal,PUM1 PUF domain R3-ARI,4.45 log2 enrichment (interaction score)
same,binding signal,PUM1 PUF domain R6-TWG,3.96 log2 enrichment (interaction score)
same,binding signal,PUM1 PUF domain R4-RIF,5.22 log2 enrichment (interaction score)
same,binding signal,PUM1 PUF domain R4-DWA,5.39 log2 enrichment (interaction score)
GGCUAGAACUAGUGGAUCCCCCGGCGCCCGGCGGCUCGAGCCCGGGUAAGUGUAAAUUGUCUGCAUGCCGCCGGGCGCCAUGCCUGCAGGUCGACUCUAGAAAACAUG,binding signal,PUM1 PUF domain R1-QRR,1.96 log2 enrichment (interaction score)
same,binding signal,PUM1 PUF domain R1-VKR,1.61 log2 enrichment (interaction score)
same,binding signal,PUM1 PUF domain R1-RKV,3.41 log2 enrichment (interaction score)
GGCUAGAACUAGUGGAUCCCCCGGCGCCCGGCGGCUCGAGCCCGGGUAAGUGUAAUUAGUCUGCAUGCCGCCGGGCGCCAUGCCUGCAGGUCGACUCUAGAAAACAUG,binding signal,PUM1 PUF domain R3-EWV,2.82 log2 enrichment (interaction score)
same,binding signal,PUM1 PUF domain R3-GWP,4.22 log2 enrichment (interaction score)
same,binding signal,PUM1 PUF domain R3-ARI,2.15 log2 enrichment (interaction score)
same,binding signal,PUM1 PUF domain R3-RIY,2.12 log2 enrichment (interaction score)
GGCUAGAACUAGUGGAUCCCCCGGCGCCCGGCGGCUCGAGCCCGGGUAAGUGUUAAUAGUCUGCAUGCCGCCGGGCGCCAUGCCUGCAGGUCGACUCUAGAAAACAUG,binding signal,PUM1 PUF domain R5-GKS,3.25 log2 enrichment (interaction score)
same,binding signal,PUM1 PUF domain R5-RQA,5.37 log2 enrichment (interaction score)
GGCUAGAACUAGUGGAUCCCCCGGCGCCCGGCGGCUCGAGCCCGGGUAAGUUUAAAUAGUCUGCAUGCCGCCGGGCGCCAUGCCUGCAGGUCGACUCUAGAAAACAUG,binding signal,PUM1 PUF domain R7-TVW,3 log2 enrichment (interaction score)
